The values below come from PubChem BioAssay AID493170 (National Center for Advancing Translational Sciences (NCATS), 2011).

Records with an inconclusive call do not appear. Values without a mark were called inactive. Active and inactive are the calls of the source. Calls follow the shape of the dose curve; as a rule, active = well fitted inhibition curve with a large enough effect; inconclusive = small, poorly fitted or top-dose-only effect, or effect the other way; inactive = flat fitted curve, though single readings scatter.
% is scaled to controls: 0 for no effect and ±100 for the full control effect; potency is read from the fitted curve at half-maximal effect.

Sequence of Ubiquitin carboxyl-terminal hydrolase 2 (Homo sapiens) (O75604 whole entry, looked up): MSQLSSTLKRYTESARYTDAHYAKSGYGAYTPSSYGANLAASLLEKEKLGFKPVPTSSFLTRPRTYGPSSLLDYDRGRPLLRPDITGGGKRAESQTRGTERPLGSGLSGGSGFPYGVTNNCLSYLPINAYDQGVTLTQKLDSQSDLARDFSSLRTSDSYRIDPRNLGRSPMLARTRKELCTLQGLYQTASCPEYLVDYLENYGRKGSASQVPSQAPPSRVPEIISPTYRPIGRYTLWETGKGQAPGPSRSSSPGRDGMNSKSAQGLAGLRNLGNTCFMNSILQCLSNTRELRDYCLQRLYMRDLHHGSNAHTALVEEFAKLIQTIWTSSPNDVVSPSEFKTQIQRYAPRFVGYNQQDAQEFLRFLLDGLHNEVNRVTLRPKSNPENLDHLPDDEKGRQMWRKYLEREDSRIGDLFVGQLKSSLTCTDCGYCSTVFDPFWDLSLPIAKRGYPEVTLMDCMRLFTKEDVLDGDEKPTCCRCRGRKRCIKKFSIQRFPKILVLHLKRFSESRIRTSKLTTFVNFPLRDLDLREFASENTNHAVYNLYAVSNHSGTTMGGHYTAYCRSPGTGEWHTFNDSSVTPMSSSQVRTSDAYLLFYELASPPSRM

This assay concerns the target Ubiquitin carboxyl-terminal hydrolase 2 (Homo sapiens) (UniProt O75604). Put plainly: Ub-rhodamine 110 based assay for inhibitors Ubiquitin-specific Protease USP2a. Also: nearly all actives have a fitted effect of over 50% in size. The following applies: USP2a Ub-rhodamine110 cleavage, fluorescence; series mostly up to 38.3 µM; activity change, negative = inhibition: at the top concentration. In a few lines: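 Kinetic fluorescence (485/531 nm) read each minute over 7 min after adding Ub-Rhod110 (150 nM final) to USP2a (5 nM final). The enzyme had 30 min RT exposure to compounds beforehand in Tris pH 8.0 buffer with CaCl2, CHAPS and beta-ME.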
Regarding `C[C@@H]1CN([C@H](C)CO)C(=O)Cc2cc(NS(=O)(=O)c3ccc(Cl)cc3)ccc2O[C@H]1CN(C)Cc1ccc(C(F)(F)F)cc1`, the Potency is 10 µM (active).
The same measure, in the same setting: for `O=C(/C(=N/N=C/c1ccc(O)c(O)c1O)c1ccccc1)c1ccccc1` the value was 2.51 µM (active).
On to `CCC1SC2=NC(C)=C(C(=O)OCCOC)C(c3ccc(C(=O)OC)cc3)N2C1=O` (stereo not drawn), for which the “activity change, negative = inhibition” value is -8.2%.
Same read-out and setting: for `CCCCOC1(c2ccccc2)NC(=S)NN=C1c1ccccc1` (stereo not drawn) the value was -3.04%.
The same measure, in the same setting: for `CCCC(=O)Nc1ccc(N2CCN(C(=O)c3cc4ccccc4o3)CC2)cc1` the value was -17.7%; for `CCOC(=O)c1[nH]c2ccc(OC)cc2c1NC(=O)CCN1CCC(C)CC1`, -3.42%; for `O=c1cc(CO)oc(CN2CCN(Cc3ccccc3)CC2)c1O`, -1.31%.
Still for that read-out and setting: for `CC1=NN(c2ccc(C(=O)O)cc2)C(=O)/C1=C\c1ccc(OC(=O)c2cccs2)cc1` the value was -21.7%; for `C=CC[C@@H](CC(=O)N(CCO)Cc1ccccc1)C(=O)NCCOC(=O)[C@H](CC=C)CC(=O)OC(C)(C)C`, 2.02%; for `O=C(O)c1cccc(S(=O)(=O)NNc2ccccc2C(F)(F)F)c1`, -7.76%.
On to `COc1cccc(NC(=O)Cc2ccccc2)c1`, for which the “activity change, negative = inhibition” value was 1.85%.
Same read-out and setting: for `O=C(NC12CC3CC(CC(C3)C1)C2)C1=COCCO1` the value was 4.63%; for `C#CCOCCOCCOCCNc1nc(N2CCN(C(=O)CCCCCCCCCCNC(=O)Cn3cc(CCCCCN)nn3)CC2)nc(N2CCN(C(=O)CCCCCCCCCCNC(=O)[C@H]([C@@H](C)CC)n3cc(CCCCCN)nn3)CC2)n1`, -15.4%.
Turning to `CCC(C)c1ccc(O)c(N)c1` (stereo not drawn), the “activity change, negative = inhibition” value is -10.2%.
Still for that read-out and setting: for `O=S(=O)(c1cc(Cl)ccc1Cl)N1CCNCC1` the value was -6.69%; for `COC(=O)[C@@]12CCCCN1[C@H](c1ccc(-c3ccc(Cl)c(Cl)c3)cc1)[C@H]1C(=O)N(C)C(=O)[C@H]12`, 1.84%; for `CN(C)c1ccc(-c2ccccc2)nn1`, -6.45%.
Take `O=C(CCSCc1ccc(Cl)cc1)NCCc1ccccc1`: the “activity change, negative = inhibition” value was -6.25%.
Consider `COc1cc(C(=O)OC2CCCCC2=O)cc(OC)c1C` (stereo not drawn), for which the Potency is 11.2 µM (active).
With `COC(=O)c1[nH]c2ccc(C)cc2c1NC(=O)CN1CCCc2ccccc21`, the “activity change, negative = inhibition” value is -15.7%.
Same read-out and setting: for `O=C(c1ccccc1N(Cc1ccccc1)S(=O)(=O)c1ccccc1)N1CCOCC1` the value was -4.89%; for `COc1ccc(CCNC(=O)Cc2cc(=O)[nH]c(=O)[nH]2)cc1OC`, -4.19%.
Same read-out and setting: for `Cc1ccc2nc(NCCCNC(=O)c3cnccn3)c(C#N)cc2c1` the value was -11.9%.
